Sampled rows, rich in hits. Any-hit rate of the full collection: about 0.63%.
TCR activator – T cell receptor activation; 330,000 tested, under 10 active; primary human leukocytes, anti-CD3, IL-2 HTRF, 48 h; Potency, µM (titrated, usually from 9.22 µM), inactives show at the top dose activation of IL-2 secretion, most hits filed as activators; active = well fitted activation curve with a large enough effect; inconclusive = small, poorly fitted or top-dose-only effect, or another doubt; inactive = no such curve, though single readings can be large or run the other way; note: % of control where 0% means no effect
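Primary human leukocytes incubated 48 hr with anti-CD3 beads plus compound, without co-stimulation. Secreted IL-2 measured by HTRF (europium cryptate/d2 anti-IL-2 pair, 320 nm excitation, 665 nm emission).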
gsp antagonist – antagonizes gsp, the McCune-Albright syndrome mutation; gsp-mutant cells, cAMP HTRF, 30 min; Potency, µM (series often up to 76.9 µM), for the others: at the top dose activity change, negative = inhibition, usual class: inhibitors; 340,000 compounds, 0.4% hits; AID 624288; calls by dose curve; cell line not stated here;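 note: intracellular cAMP measured with PDE inhibitor Ro 20-1724 present during compound exposure; potency is the fitted concentration of half-maximal effect; % is set by controls: 0 for no effect and ±100 for the full control effect; nearly all actives have a fitted effect of over 65% in size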
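Measurement of cellular cAMP by homogeneous time-resolved fluorescence following a 30 min compound exposure at 37C. The PDE inhibitor […] was present throughout; the assay buffer was DPBS with 0.05% BSA and 0.005% Tween 20.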
TSHR antag – human thyrotropin receptor antagonism; AID 504810; P16473; 330,000 compounds, 0.2% hits; TSHR-expressing cells, TSH-stimulated cAMP HTRF, 2 h; stronger effect = lower value; activity change, negative = inhibition, % at 11.5 µM;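 active = activity change below a set negative limit, meaning inhibition stronger than a set level, cut at about -70% in these data; inconclusive = activity change between two set negative limits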; note: % is set by controls: 0 for no effect and ±100 for the full control effect
Target sequence (P16473 whole entry, looked up): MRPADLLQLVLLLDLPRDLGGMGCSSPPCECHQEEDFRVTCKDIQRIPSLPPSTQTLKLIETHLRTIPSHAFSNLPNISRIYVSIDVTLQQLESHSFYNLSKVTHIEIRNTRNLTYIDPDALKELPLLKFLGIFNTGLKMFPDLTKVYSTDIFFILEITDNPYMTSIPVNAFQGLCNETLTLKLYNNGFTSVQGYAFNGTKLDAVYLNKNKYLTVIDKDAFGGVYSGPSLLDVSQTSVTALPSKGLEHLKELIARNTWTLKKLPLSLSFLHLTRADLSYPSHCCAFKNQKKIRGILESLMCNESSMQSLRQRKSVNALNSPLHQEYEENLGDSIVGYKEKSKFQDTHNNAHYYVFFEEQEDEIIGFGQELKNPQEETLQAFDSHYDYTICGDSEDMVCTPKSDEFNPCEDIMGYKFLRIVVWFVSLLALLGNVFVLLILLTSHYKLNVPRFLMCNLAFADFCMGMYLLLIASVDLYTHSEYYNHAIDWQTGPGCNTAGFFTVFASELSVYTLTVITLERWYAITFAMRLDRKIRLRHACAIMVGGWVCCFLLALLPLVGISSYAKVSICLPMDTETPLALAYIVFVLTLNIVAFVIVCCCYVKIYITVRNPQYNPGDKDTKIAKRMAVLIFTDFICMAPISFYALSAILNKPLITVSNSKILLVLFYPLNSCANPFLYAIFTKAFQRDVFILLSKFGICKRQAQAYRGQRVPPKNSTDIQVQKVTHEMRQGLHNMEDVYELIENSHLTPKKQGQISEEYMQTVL
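Antagonism was scored as loss of TSH-driven cAMP in TSHR cells, stimulated with 4nM TSH (EC80) for 2 hours at 37 deg C and detected by homogeneous HTRF competition immunoassay.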
Pin1 inh – human Pin1 inhibition. Q13526. Pin1 FP peptide displacement, HiFluor488, 10 min. Potency, µM (top dose mostly 115 µM), for the others: top-dose activity, negative = inhibition, actives largely listed as inhibitors. 390,000 compounds, 0.009% hits; active = well fitted inhibition curve with a large enough effect in the polarisation, with a control signal flat, not every such curve was filed as active; inconclusive = small, poorly fitted or top-dose-only effect, or effect the other way, or a change in a side signal; inactive = no such curve, though single readings can be large or run the other way; the % refers to the polarisation; note: potency is the fitted concentration of half-maximal effect; % is set by controls: 0 for no effect and ±100 for the full control effect
gsp ag – gsp mutant agonism; gsp mutant cells, cAMP HTRF, 30 min; Potency, µM (titrated, usually from 76.9 µM), for inactives: at the highest dose activation (cAMP increase), hits mostly activators; 340,000 compounds, 0.13% hits; AID 624287; active = well fitted activation curve with a large enough effect; inconclusive = small, poorly fitted or top-dose-only effect, or another doubt; inactive = no such curve, though single readings can be large or run the other way; cell line not stated here;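 note: phosphodiesterase inhibitor Ro 20-1724 added with compounds to block cAMP breakdown; potency is the fitted concentration of half-maximal effect; nearly all actives have a fitted effect of over 60% in size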
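Cells in DMEM/10% FBS with G418 were pretreated with compounds in DMSO plus […] (300 uM stock) for 30 min at 37C. cAMP was measured by HTRF (cAMP-d2 plus anti-cAMP antibody-K) after 30 min at room temperature.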
Active calls of the source: *; ? = inconclusive; nt = not tested or not shown; [ ] = remark or other dose.

SMILES	TCR activator	gsp antagonist	TSHR antag	Pin1 inh	gsp ag
COc1cccc(-n2c(=O)c3c(C)c(C)sc3n(CC(=O)NCc3ccc(C)cc3)c2=O)c1	nt	nt	nt	6%	nt
COc1ccc(NS(=O)(=O)c2cn(C)cn2)cc1Cl	-3%	-1%	-142*	2%	-35%
Cc1ccc(CNS(=O)(=O)c2ccc(CN3C(=O)c4cccnc4C3=O)s2)o1	-2%	25%	-89*	-1%	0%
COc1ccccc1C(CNC(=O)c1cccc(S(=O)(=O)N2CCCc3ccccc32)c1)N(C)C (centres undefined)	1%	2%	nt	-19%	?
O=C(c1cc(COc2cccc3cnccc23)on1)N1CCC(c2ccccc2Cl)C1 (centres undefined)	-2%	28µM*	-44	47%	-9%
CCNC(=S)N1CCN(c2nc(-c3cccc(OC)c3)cs2)CC1	-9%	32µM*	-10	35%	20%
CC(C)NC(=O)Cn1cnc2c1c(=O)n(C)c(=O)n2C	5%	2%	14	1%	-26%
Cc1cc(NC(=O)c2ccc(F)cc2)n(-c2ccccc2)n1	-10%	-10%	-3	-1%	-32%
COc1ccc(S(=O)(=O)Nc2ccc(C)cc2)cc1N(C)S(=O)(=O)c1ccc(Cl)cc1	-3%	-9%	-91*	0%	-5%
CN(Cc1ccco1)S(=O)(=O)c1csc(C(N)=O)c1	2%	9%	-139*	-2%	3%
Cc1nc(N)nc(OCC(F)(F)C(F)F)c1Br	nt	-7%	5	-5%	-46%
N#CC1=C(N)N2C(=C(C#N)C1c1ccc(Br)cc1)Nc1ccccc12 (centres undefined)	7%[46.1 µM]	?	-79*	5%	51%
O=C(Nc1ccc2c(c1)CCC2)C1CCCN(c2ncccn2)C1 (centres undefined)	-6%	9%	-6	-2%	0%
C=CCN1C(=NC(=O)CC)SC2CS(=O)(=O)CC21 (centres undefined)	-35%	5%	2	3%	-16%
COc1ccc(S(=O)(=O)N2CCC(C(=O)N[C@H](C(=O)N3CCCC3)C(C)C)CC2)cc1	-3%	13%	-9	-10%	26%
Cc1ccc(C)c(S(=O)(=O)/N=C2\C=C(NS(=O)(=O)c3ccccc3)C(=O)c3ccccc32)c1	-8%	?	3	-11%	-51%
Cc1ccc(S(=O)(=O)N(Cc2ccccc2)c2ccccc2C(=O)N2CCCCC2)cc1	0%	?	-78*	0%	-2%
COc1ccc2nc(NC(=O)c3nc(S(=O)(=O)Cc4ccccc4)ncc3Cl)sc2c1	nt	nt	nt	76%	nt
Cc1cc(C)c(C#N)c(SCc2ccccc2)n1	-19%[46.1 µM]	-10%	-23	-2%	-19%
Cc1ccc(C)c(NC(=S)c2ccc3ccccc3n2)c1	7%[46.1 µM]	6%	-13	1%	-5%
CCCCC(=O)Nc1ccc2c3c(cccc13)C(=O)N2CC	0%	-2%	0	1%	?
O=C(CNS(=O)(=O)c1ccccc1)NCC(=O)OCc1ccc(C(=O)c2ccccc2)cc1	-1%[46.1 µM]	-15%	-2	-4%	-36%
CC(=O)N1c2ccc(S(=O)(=O)N3CCC(C(=O)NCCc4ccc(Cl)cc4)CC3)cc2CC1C (centres undefined)	-3%	35µM*	-13	-3%	?
CCCOc1ccc(/C=N/Nc2cccc([N+](=O)[O-])c2)c(O)c1	-9%[46.1 µM]	5%	-30	-1%	-1%[15.4 µM]
Cc1cc(=O)n2nc(N3CCCC3C(=O)Nc3ccccc3C)sc2n1 (centres undefined)	-1%	4%	-12	1%	13µM*
SMILES	TCR activator	gsp antagonist	TSHR antag	Pin1 inh	gsp ag
Cc1nc2ncnn2c(N2CCCC(C(=O)Nc3ccc4c(c3)CCC4)C2)c1C (centres undefined)	nt	40µM*	-9	1%	?
CC(=O)O[C@]1(C(C)=O)CC[C@H]2[C@@H]3C=C(C)C4=CC(=O)CC[C@@H]4[C@H]3CC[C@@]21C	-3%	-21%	-9	-1%	nt
CN(CC(=O)Nc1ccccc1Cl)C(=O)COC(=O)c1ccc(Cl)nc1	-5%	1%	4	1%	0%
Cc1cccc(CS(=O)(=O)c2ncc(Cl)c(C(=O)Nc3c(C)cccc3C)n2)c1	-3%	-14%	?	1%	7%
O=C1CNc2ccc(C(=O)N3CCN(c4ccccn4)CC3)cc2N1	-9%	-8%	1	?	-43%
Cn1c(=O)c2c(ncn2CC(=O)NC2CCCCC2)n(C)c1=O	-13%	14%	13	-6%	13µM*
Cc1cc(=O)oc2cc(OC(=O)c3ccco3)ccc12	6%	-21%	-2	-1%	?
CC[n+]1c(/C=C(\C)Nc2ccccc2)sc2ccccc21	-1%[46.1 µM]	-2%	11	-4%	-8%[15.4 µM]
O=C(NC1CCCCCCC1)c1cccc(S(=O)(=O)N2CCOCC2)c1	-1%	17%	6	-7%	17%
CCOc1ccc(-n2c(C)cc(/C=C3/C(=N)N4C(=NC3=O)SN=C4S(C)(=O)=O)c2C)cc1	-2%	32µM*	-16	?	-16%
CCOC(=O)/C(C#N)=C/c1cc2ccccc2nc1N1CCCCC1	-4%	3%	9	?	11µM*
COc1ccc(Cc2nnc(NC(=O)c3cccc([N+](=O)[O-])c3C)s2)cc1	3%	-9%	-1	-2%	-15%
COc1cc(CN(C(=O)c2cc3ccccc3oc2=O)C2CCS(=O)(=O)C2)cc(OC)c1OC (centres undefined)	3%	-12%	-4	4%	13%
CC(=O)N1c2ccccc2C(C)(C)C2CCC(C)CC21 (centres undefined)	-6%[46.1 µM]	-1%	6	-1%	-23%
NC(=O)C1CCN(CCCNC2CC(=O)N(Cc3ccc(N4CCCC4=O)cc3)C2=O)CC1 (centres undefined)	-1%	7%	nt	8%	-19%
Cc1nn(-c2ccccc2)c(Cl)c1/C=C1\SC(=S)NC1=O	1%	?	-79*	-7%	-26%
COC(=O)c1nc2n(n1)C(c1cccc(Cl)c1)C1=C(CCCC1=O)N2 (centres undefined)	3%	-7%	-85*	-2%	-17%
CCOC(=O)c1c(-c2ccc(OC)c(OC)c2)csc1NC(=O)C1CCCO1 (centres undefined)	-3%	25µM*	-4	1%	-4%[15.4 µM]
COc1ccccc1CNC(=O)C1CCN(S(=O)(=O)c2cccc3cccnc23)CC1	-6%	-5%	-5	-1%	29%
Cc1cc(-c2ccc(N=Nc3c(S(=O)(=O)O)cc4cc(S(=O)(=O)O)cc(N)c4c3O)c(C)c2)ccc1N=Nc1c(S(=O)(=O)O)cc2cc(S(=O)(=O)O)cc(N)c2c1O	nt	nt	-155*	nt	nt
CC(C)C1Nc2ccc(C(=O)N3CCN(c4ccccn4)CC3)cc2NC1=O (centres undefined)	0%	3%	-113*	2%	-22%
CCCCNc1c(-c2ccc(OC)c(SC(C)CC)c2)nc2cc(C)ccn12 (centres undefined)	-2%	40µM*	-46	?	?
O=C(c1ccc(Cl)cc1)N1CCN(c2ccnc3cc(Cl)ccc23)CC1	1%	40µM*	3	-12%	11%[15.4 µM]

Assay outcomes as filed in PubChem.
